Luc counter = Kinase-Glo luciferase inhibition (counter-screen); Q27757; Kinase-Glo luciferase, ATP luminescence, 8 min; Potency, µM (doses to about 38.3 µM), inactives show at the top dose activity change, negative = inhibition, most hits filed as inhibitors; 200,000 compounds, 0.28% hits; further: on the % scale 0 is the no-effect control and ±100 the full control effect; nearly all actives have a fitted effect of over 60% in size
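Luminescence was the read-out, taken after 8-minute incubation at ambient temperature. Luciferase turned over luciferin with 10 uM ATP in imidazole pH 7.2 buffer containing KCl, MgCl2, Tween 20 and BSA.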
NPC1 promoter act = NPC1 promoter activation | Huh7 NPC1 promoter luciferase reporter, 24 h | Potency, µM (titrated, usually from 9.22 µM), for the others: at the highest dose activation, usual class: activators | 320,000 compounds, 2.4% hits; further: % of control where 0% means no effect; nearly all actives have a fitted effect of over 60% in size
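Compounds in DMSO were transferred onto Huh7 NPC1-luciferase reporter cells pre-incubated 2 h; after 24 h at 37 °C, Amplite reagent was dispensed and luminescence recorded 10 min later.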
SMN2 splice up = SMN2 splice variant enhancement. HEK293 SMN2-luciferase splicing reporter, luminescence, 30-36 h. Potency, µM (top dose mostly 46.1 µM), inactives show at the highest dose activity change, positive = activation, hits mostly activators. 210,000 compounds, 2.8% hits. AID 1458; further: % of control where 0% means no effect; nearly all actives have a fitted effect of over 55% in size
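HEK293 cells carry an SMN2 […]–luciferase reporter in which exon 7 inclusion puts luciferase in frame. Cells were plated 10-12 h before compound addition, then incubated 30-36 h at 37C. ONE-Glo luminescence was read; sodium butyrate at 4.5 mM final served as control.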
Rab9 promoter act = activators of Rab9 promoter | Huh7 Rab9 promoter-luciferase reporter, luminescence, 24 h | Potency, µM (top dose mostly 9.22 µM), for inactives: at the top dose activation, negative = inhibition, most hits filed as activators | 320,000 compounds, 2.8% hits | AID 485297; further: % of control where 0% means no effect; nearly all actives have a fitted effect of over 60% in size
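Using Huh7 cells stably transfected with Rab9 promoter–luciferase, compounds were incubated 24 h at 37 °C, 5% CO2; luciferase luminescence was read 10 min after reagent addition.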
FLuc modulator = firefly luciferase modulation, counter-screen for miR-21 project. 360,000 compounds, 6.9% hits. Potency, µM (series often up to 57.5 µM), without a hit: at the top dose activity change, negative = inhibition, actives largely listed as inhibitors. P08659. AID 588342. purified FLuc, Km substrates, luminescence inhibition;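 further: plate controls were vehicle for no effect and reference inhibitor for full effect; nearly all actives have a fitted effect of over 55% in size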
Target sequence (P08659 whole entry, looked up): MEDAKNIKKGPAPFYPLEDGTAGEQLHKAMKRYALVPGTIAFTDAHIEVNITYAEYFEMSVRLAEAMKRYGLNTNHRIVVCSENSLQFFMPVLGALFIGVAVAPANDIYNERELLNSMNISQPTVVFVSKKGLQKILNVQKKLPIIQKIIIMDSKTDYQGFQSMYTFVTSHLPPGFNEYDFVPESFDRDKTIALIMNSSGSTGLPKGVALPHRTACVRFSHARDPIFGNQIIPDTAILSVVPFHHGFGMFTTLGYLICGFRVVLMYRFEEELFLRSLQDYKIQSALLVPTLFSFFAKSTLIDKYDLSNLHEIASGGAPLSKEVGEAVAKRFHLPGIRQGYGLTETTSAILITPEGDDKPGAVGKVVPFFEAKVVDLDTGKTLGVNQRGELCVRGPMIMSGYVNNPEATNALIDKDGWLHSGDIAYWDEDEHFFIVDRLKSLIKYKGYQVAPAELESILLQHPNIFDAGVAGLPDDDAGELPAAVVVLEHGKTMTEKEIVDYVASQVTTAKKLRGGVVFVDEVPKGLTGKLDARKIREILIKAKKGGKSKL
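Biochemical qHTS of compounds, final roughly 60 µM downward over six points, against 10 nM purified firefly luciferase using Km concentrations of substrates (10 uM D-luciferin, 10 uM ATP) in Tris acetate pH 7.5 buffer; luminescence output.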
ELG1 genotoxic = genotoxicity induction in ELG1-luciferase HEK293T cells. HEK293T ELG1-luciferase reporter, luminescence, 16 h. Potency, µM (series often up to 46 µM), for inactives: top-dose activity change, positive = activation, hits mostly activators. 330,000 compounds, 1.3% hits; further: % of control where 0% means no effect; nearly all actives have a fitted effect of over 60% in size
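HEK293T cells expressing luciferase-tagged ELG1 were treated with compound or DMSO for 16 hr at 37°C. Luciferase activity was then read after 30 min with ONE-Glo at room temperature; rising signal flags genetic stress.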
The depositor's hits bear a star; ? = inconclusive; . = not tested or not shown; [ ] = another dose, or the depositor's remark. In the library only some 7.3% were active in any assay of this set; here they are far more common. The call rests on the fitted dose curve; in most records, active means well fitted curve in the direction sought with a large enough effect; inconclusive means small, poorly fitted or top-dose-only effect, or another doubt; inactive means no such curve, though single readings can be large; an effect the other way counts as inactive or inconclusive. Potency means the concentration at half of the fitted maximal effect.

SMILES | Luc counter | NPC1 promoter act | SMN2 splice up | Rab9 promoter act | FLuc modulator | ELG1 genotoxic
CCc1ccc(CN(Cc2cn[nH]c2-c2ccc(OC)cc2)C(=O)Nc2cc(Cl)ccc2OC)cc1 | . | . | . | . | 0% | .
CCC(CC)C(=O)Nc1cccc(C(=O)Nc2nccs2)c1 | 1% | -4% | -25% | -2% | 0% | -7%
CC1=C(C(=O)Nc2ccc(C)cc2Cl)C2(CCCCC2)OC1=O | . | . | 5% | . | -4% | .
COc1ccc(CNC(=O)Nc2ccc(OC)cc2)cc1 | 3% | -1% | 29% | -4% | -2% | 15%
CC(C)(C)OC(=O)N1Cc2ccccc2C[C@H]1C(=O)NCC(=O)Nc1ccc2c(c1)OCCO2 | . | 1% | . | 0% | 21µM* | ?
O=C(N/N=C/c1cn(-c2cccs2)nc1-c1ccccc1)c1ccccc1O | ? | -2% | . | -4% | 9.5µM* | -2%
NC(=O)CSc1nc(N)c2c3c(sc2n1)CCCCC3 | -1% | 20% | 5% | 20% | 8.5µM* | ?
CCCCNC(=O)Nc1ccc(Br)cn1 | -3% | ? | -8% | ? | ? | ?
CC(C)CC(=O)Nc1ccc(Cl)c(-c2nc3ccccc3[nH]2)c1 | . | . | . | . | -13% | .
O=C(COc1ccc2cc(-c3ccccc3)c(=O)oc2c1)NCC1CCC(C(=O)O)CC1 (configuration not stated) | . | -1% | . | 2% | 6µM* | 9%
O=C1NC(=Nc2ccccc2Cl)S/C1=C\c1ccc(C(=O)O)cc1 | . | 2% | . | 11% | ? | 2%
C/C(CC(=O)Nc1cc(Cl)ccc1Cl)=N\NC(=O)COc1cccc(C)c1 | . | 2% | . | 4% | 0% | 5%
Cc1ccc2nc(-c3ccc(SCC(=O)N4CCc5ccccc54)nc3)[nH]c2c1 | -11% | 3.5µM* | 11µM* | 3.2µM* | 0.27µM* | 0%
Cc1cc(C(=O)COC(=O)c2ccc([N+](=O)[O-])o2)c(C)n1CC1CCCO1 (configuration not stated) | -2% | -1% | -3% | 2% | 11µM* | 0%
COc1ccc2c(c1)O[C@H](c1ccc3c(c1)OCO3)[C@@H](OC(=O)NCc1ccco1)C2=O | 0% | . | -1% | . | . | .
CCN(CC)c1ccc(C(=O)NNC(=O)CN2C(=O)NC3(CCCCC3)C2=O)cc1 | . | -6% | . | 1% | 9.5µM* | 9%
Clc1ccc(-c2nc3cc(CN4CCCCC4)ccc3o2)cc1 | . | 1.8µM* | . | 2.8µM* | 11µM* | ?
CCOc1ccc(C(=O)Nc2cc(C)ccn2)cc1 | 13µM* | 0.71µM* | ? | 0.32µM* | 1.3µM* | -10%
COC(=O)c1cc2c(cc1NC(=O)c1cnn(-c3ccc(C)cc3)c1-n1cccc1)OCO2 | . | . | . | . | -2% | .
Nc1nonc1-c1nc2ccccc2[nH]1 | -1% | -1% | ? | -3% | -5% | 0%
Cc1ccc(S(=O)(=O)Cc2nc(-c3ccc(C(=O)NCc4ccccc4)cc3)oc2C)cc1 | . | . | . | . | -9% | .
Nc1c(C(=O)O)cnc2c(-c3ccc(Cl)cc3)cnn12 | -17% | 1.4µM* | 11µM* | 1µM* | 3µM* | ?
O=C(/C=C/c1ccc2c(c1)OCO2)c1ccco1 | -3% | 26% | 2% | ? | 2.1µM* | ?
Cn1c(-c2ccccc2)c(/C=N/NC(=O)c2ccc(O)cc2)c2ccccc21 | . | ? | . | ? | 0.95µM* | ?
CC1=NC(=O)C(N=Nc2ccccc2)N1c1ccccc1 (configuration not stated) | 2% | 12% | 16µM* | 3.5µM* | ? | ?
SMILES | Luc counter | NPC1 promoter act | SMN2 splice up | Rab9 promoter act | FLuc modulator | ELG1 genotoxic
CCC(=O)Nc1cccc(NC(=S)NC(=O)c2ccccc2)c1 | 0% | 2.8µM* | 11µM* | ? | 15µM* | 16%
N#Cc1c(NC(=O)c2cnn3cccnc23)sc2c1CCCC2 | -7% | ? | 19% | ? | ? | ?
CCc1cccc2c(-c3ccccc3)nc(SCC(=O)Nc3ccccc3OC)nc12 | . | . | -7% | . | 1% | .
O=C(NC1=NCCS1)c1ccccc1 | . | 21% | . | 23% | -18% | 16%
CCN1CCN(CC(=O)Nc2ccc3c(c2)OCCO3)C(=O)C1=O | 3% | -4% | -31% | 3% | 2% | 0%
O=C(COC(=O)CNC(=O)C1CCCCC1)Nc1ccc2ccccc2c1 | 0% | 2% | 7% | 20% | -10% | 13%
Cc1ccnc(NC(=O)c2cccc(NC(=O)COc3ccccc3)c2)c1 | -2% | -3% | 29% | 4% | 17µM* | 4%
O=C(O)CSc1nnc(NC(=O)c2ccc3c(c2)OCO3)s1 | -8% | -4% | -28% | -3% | 1.9µM* | -12%
CCn1cnc2cc(NCc3ccccc3Cl)ccc21 | . | ? | . | ? | 17µM* | ?
CN(C(=O)c1cccs1)c1ccc(OCC(=O)Nc2ccc(C(=O)O)cc2)cc1 | . | -3% | . | 0% | 17µM* | 1%
Cc1cc(C)n2c(Nc3ccc(Cl)cc3)c(-c3ccsc3)nc2n1 | . | . | 7% | . | -11% | .
CCC(Oc1ccccc1)C(=O)Nc1ccc2oc(-c3ccc(OC)cc3)nc2c1 (configuration not stated) | . | . | . | . | -2% | .
CCCc1cc(C(=O)Nc2cccc(Cl)c2C)no1 | . | ? | . | ? | 24µM* | 18µM*
CCOc1cccc(/C=N/N2C(C)CCCC2C)c1O (configuration not stated) | . | -1% | . | 4% | 17µM* | 7%
Cc1ccc(-c2nc(SCC(=O)Nc3cc(S(=O)(=O)N4CCCCC4)ccc3Cl)n[nH]2)cc1 | -3% | -5% | 5%[1.84 µM] | -7% | 15µM* | 0%
Cc1ccc(-c2nnc(SCC(=O)Nc3ccccc3F)o2)cc1 | -2% | ? | -65% | ? | ? | 0.16µM*
N#C/C(=C\c1ccc(Cl)cc1)c1nc2ncccc2[nH]1 | 4% | -2% | 3% | 2% | 3µM* | 16%
CCc1ccc(C(=O)COC(=O)c2nn(C)c(=O)c3ccccc23)cc1 | 0% | -2% | 1% | -4% | 19µM* | 0%
O=C(NCCc1ccccc1)c1ccc(CSc2nc3ccncc3n2Cc2ccc(F)cc2)cc1 | . | . | 15% | . | -2% | .
CC(=O)O[C@@H]1CC[C@]2(C)C(=C[C@@H]([C@@H]3C=C4C[C@@H](OC(C)=O)CC[C@]4(C)C4=C3[C@H]3C[C@@H]5O[C@@]6(CC[C@H](C)CO6)[C@@H](C)[C@@H]5[C@@]3(C)CC4)C3=C2CC[C@@]2(C)[C@H]4[C@@H](C)[C@]5(CC[C@H](C)CO5)O[C@@H]4C[C@H]32)C1 | -9%[7.66 µM] | . | -9%[9.22 µM] | . | . | .
Cc1ccc(-n2cnc3cc(C(=O)NC4CCCCCC4)ccc32)cc1Cl | . | . | . | . | -2% | .
Cc1ccc2c(CC(=O)N(Cc3ccc(N(C)C)cc3)Cc3ccco3)coc2c1C | . | . | 11% | . | -1% | .
Cc1cc(C)c2c(NC(=O)c3ccccc3Cl)c(C(=O)NCc3ccc(Cl)cc3)sc2n1 | . | . | 5% | . | -5% | .
CCC(C)C(=O)Nc1nc2ccc(OC)cc2s1 (configuration not stated) | . | 2.5µM* | . | 2.5µM* | 12µM* | ?
